# PubChem BioAssay (NCATS)
# Records with an inconclusive call do not appear. A number with no mark means an inactive call. Calls of active or inactive are those of the source. Calls come from the whole dose curve; as a rule, active = well fitted cell-killing curve with a large enough effect; inconclusive = small, poorly fitted or top-dose-only effect; inactive = flat fitted curve, though single readings scatter.
# Test: G06 Cancer Cell Toxicity qHTS against the NCATS CANVASS Library (AID 1347368); note: nearly all actives have a fitted effect of over 60% in size
# Conditions: G06 dog glioma cells, viability ATP luminescence, 72 h; series mostly up to 46.1 µM; activity change, negative = cytotoxic: at the top concentration
# Procedure, shortened: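 Cells were plated at 500 per well, then compounds were added over an 11-point range. After 72 hr at 37C, CellTiterGlo was added and luminescence measured as ATP content.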
# % is set by controls: 0 for no effect and ±100 for the full control effect; potency is the fitted concentration of half-maximal effect.
Compound,"activity change, negative = cytotoxic",Potency,outcome
CC[C@@H]1C[C@@]2(CC)OC(=O)[C@@]3(CC)[C@H](CC)[C@@H]1[C@@H]23,0.445%,–,–
[C-]#[N+][C@@]12C(=O)[C@@H]3[C@@H](O[C@@]4(C(=O)N(C)c5cccc1c54)C3(C)C)C(=O)[C@@]2(C)C=C,3.61%,–,–
C[C@@]12CCC[C@@](C)(C(=O)OP(=O)(O)OC[C@H]3O[C@@H](n4cnc5c(N)ncnc54)[C@H](O)[C@@H]3O)[C@H]1C[C@@H](O)[C@@]13C[C@@H](CC[C@@H]21)[C@](C)(O)C3,–,14.8 µM (active),–
CCC(C)=C1OC(=O)[C@H](C)[C@H](O)[C@H](Cc2cccnc2)NC(=O)C(NC(=O)c2ncccc2O)C(C)OC1=O (stereo not given in full),11.2%,–,–
C[C@@]12CCC[C@@](C)(C(=O)O)[C@H]1CC[C@@]13C[C@@H](CC[C@H]12)[C@](C)(O)C3,2.71%,–,–
C=C1C[C@]23C=CC(=O)[C@@](C)(CCCC(C)C(=O)N[C@@H](CO)C(=O)O)[C@@H]2C[C@@H]1CC3 (stereo not given in full),–,–,inactive
COc1cc2ccc(=O)oc2c(O)c1O[C@@H]1O[C@H](CO)[C@@H](O)[C@H](O)[C@H]1O,–,8.12 µM (active),–
C/C(=C\[C@@H](C)CC/C=C/CC/C=C/C(=O)O)[C@@H](O)[C@H](C)C(=O)CCCC1CC(=O)NC(=O)C1,-21.6%,–,–
CO[C@@H](C[C@@H](C)[C@@H](O)/C=C/C=C/CNC(=O)C(C)(C)[C@H](O)\C(C)=C/C=C\C=C\Cc1cnco1)[C@]1(O)[C@@H](C)C(=O)N(C)[C@@]12COC2=O,–,–,inactive
O=C1CC(c2ccc(O)cc2)Oc2cc(O)cc(O)c21 (stereo not given),1.4%,–,–
